TRHR agonist = activates the human TRH receptor | P34981 | TRHR cells, calcium flux fluo-8, FDSS agonist mode | 0.18% of 360,000 active | activation, % at 2 µM
Target sequence (P34981 whole entry, looked up): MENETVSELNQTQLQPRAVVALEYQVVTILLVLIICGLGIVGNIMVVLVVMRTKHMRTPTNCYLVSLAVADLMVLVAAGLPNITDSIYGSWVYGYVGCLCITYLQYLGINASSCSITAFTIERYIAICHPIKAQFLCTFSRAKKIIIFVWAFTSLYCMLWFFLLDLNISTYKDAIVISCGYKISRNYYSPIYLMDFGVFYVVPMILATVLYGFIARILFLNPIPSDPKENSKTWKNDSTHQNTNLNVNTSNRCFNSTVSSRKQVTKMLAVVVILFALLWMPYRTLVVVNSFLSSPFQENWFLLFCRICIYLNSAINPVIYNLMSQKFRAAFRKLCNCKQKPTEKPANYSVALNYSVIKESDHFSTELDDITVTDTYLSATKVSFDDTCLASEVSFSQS
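Fluo-8-loaded TRHR cells; 10 s baseline, compound added, kinetic Ca2+ fluorescence read 1/s, agonist mode.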
Epigenetic reg = derepresses silenced GFP reporter in murine cells; murine LDR cells, GFP reporter derepression, 30 h; Potency, µM (top dose mostly 53.9 µM), actives largely listed as activators; 0.2% of 280,000 active; active = well fitted activation curve with a large enough effect; inconclusive = small, poorly fitted or top-dose-only effect; also: nearly all actives have a fitted effect of over 60% in size
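Murine LDR cells bearing a silenced CMV-driven GFP reporter were exposed to compound for 30 h at 37 C. After PBS washes, GFP-positive cells (20-120 um objects) counted by laser-scanning microplate cytometry.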
D1 antagonist = human D1 dopamine receptor antagonism; AID 504652; P21728; activity change, negative = inhibition, % at 10 µM; 3.2% of 360,000 active; HEK293 TREx D1 cells, calcium flux, dopamine EC80; active compounds read low; in the data active = activity change below about -30%
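Using tetracycline-induced force-coupled D1 Hek293 cells and a calcium dye, signals were followed for 180 s after compound, then for 180 s after EC80 dopamine, to detect inhibitors.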
D1 potentiator = potentiators of human D1 dopamine receptor; P21728; HEK293 TREx D1 cells, calcium flux, dopamine EC20 potentiation; potentiation, % at 10 µM; 0.036% of 360,000 active; in the data active = potentiation above about 30%
D1 ag = agonists of human D1 dopamine receptor | P21728 | HEK293 T-REx D1 cells, calcium flux, agonist mode | activation, % at 2 µM | 1% of 360,000 active
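Inducible HEK293 T-REx D1 cells, force-coupled to calcium signalling, were plated at 4000 cells/well with tetracycline and held overnight at 30 C. After no-wash calcium dye loading, compound-evoked calcium rise over 180 s flagged agonists.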
TRHR PAM = allosteric enhancers of human TRH receptor; enhancement, % at 2 µM; P34981; AID 493056; TRHR cells, fluo-8 calcium fluorescence, EC20 TRH enhancement; 0.66% of 360,000 active; in the data active = enhancement above about 30%
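Enhancer read-out: after compound pinning and an initial kinetic agonist-mode read, an EC20 of TRH (10 nM final) was injected and fluo-8 calcium signal (Ex 480/Em 530) followed at 1 s/cycle for 100 cycles in TRHR-expressing cells.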
Large screens that a line does not name were inactive; ! = not confirmed by another sample. This is a sample that favours compounds with a hit; in the whole collection about 4.6% have one here. Rule as the data show it, unless noted: active = activation above about 30%; inactive = the rest.

Cc1ccc(NC(=O)Nc2ccc3c(c2)N(C)C(=O)CS3)cc1C	D1 antagonist -44 (no result: D1 potentiator)
Cc1nc(Br)c(Br)c(C)c1Br	D1 antagonist -31
COc1ccc(CCNC(=O)c2nc(SCc3ccc(F)cc3)ncc2Cl)cc1OC	none
CC(NC(=O)Nc1ccc(F)cc1)C(c1cccs1)N1CCCC1 (centres undefined)	D1 ag 72
O=c1/c(=C/c2ccc(O)c([N+](=O)[O-])c2)sc2nc3ccccc3n12	none
O=C(NC1CCN(Cc2cccc([N+](=O)[O-])c2)CC1)c1ccccc1	D1 antagonist -57.2 (no result: Epigenetic reg)
O=C(OCC(=O)N(Cc1ccccc1)Cc1ccccc1)c1ccccc1NCCO	none (no result: Epigenetic reg)
C/C(CCN1CCCc2nc(C)c(C)cc21)=N\O[C@@H](C)CN1CCCc2nc(C)c(C)cc21	none (no result: TRHR agonist, D1 antagonist, D1 potentiator, D1 ag, TRHR PAM)
O=C(c1cc(COc2ccc(F)cc2Cl)on1)N1CCN(C2CCCC2)CC1	D1 antagonist -44 (no result: Epigenetic reg)
CSc1cccc(NC(=S)N(CCC(C)C)C(C)c2ccncc2)c1 (centres undefined)	D1 antagonist -34
COc1cccc(CNC(=O)c2ccc(NC(=O)N3CCCCc4ccccc43)cc2)c1OC	D1 antagonist -59.4
CCOC(=O)C1(CCc2ccccc2)CCN(Cc2ccc(O)cc2)CC1	D1 antagonist -86
O=[N+]([O-])c1ccc(-c2nnc(-c3ccccc3)c(NCCCO)n2)cc1	none
O=C(CC1Nc2ccccc2NC1=O)c1ccccc1 (centres undefined)	Epigenetic reg inconclusive, D1 ag 68
Cc1ccc([N+](=O)[O-])cc1NC(=S)NCCc1ccccc1	D1 antagonist -36 (no result: Epigenetic reg)
COc1ccccc1N1CCN(S(=O)(=O)c2ccc3c4c(cccc24)C(=O)N3C)CC1	none
CCCCSCCCNC(=O)c1cn(CC)c2ccc(S(=O)(=O)N(C)C3CCCCC3)cc2c1=O	none
Cc1ccc(CCNC(=O)C2CC(=O)N(C3CCCCC3)C2)cc1 (centres undefined)	none (no result: Epigenetic reg)
O=C(c1ccc2c(Cl)c3c(nc2c1)CCCC3)N1CCN(c2cccc(Cl)c2)CC1	TRHR PAM 33
COc1ccc(NC(=O)c2oc3ccccc3c2NC(=O)Cc2coc3cc(C)ccc23)cc1	none
CCc1cccc(NC(=O)Cn2c(=O)n(CC(=O)NCCc3ccccc3)c(=O)c3ccccc32)c1	none
Cc1ccc(S(=O)(=O)NCC2CCC(C(=O)NCc3cccnc3)CC2)cc1 (centres undefined)	D1 antagonist -32
Cc1n[nH]c(=S)n1/N=C/c1cccc(OCc2ccccc2)c1	none
CN(C(=O)CC1C(=O)NCCN1Cc1ccc(F)c(F)c1)C1CCOCC1 (centres undefined)	D1 antagonist -42
COc1ccc(OCC(=O)Nc2cc(-c3nc4ccccc4o3)ccc2Cl)cc1	none
Cc1csc2ncnc(N3CCN(C(=S)Nc4ccc(F)cc4F)CC3)c12	D1 antagonist -36
COc1ccc(OCC(=O)Nc2c(C(=O)N3CCN(C)CC3)oc3ccccc23)cc1	D1 antagonist -33 (no result: Epigenetic reg)
COc1ccc(NS(=O)(=O)c2cc3[nH]c(=O)c(=O)[nH]c3cc2C)cc1OC	none
Cc1ccc2[nH]c(CSc3nnc(NC(=O)COc4ccccc4)s3)cc(=O)c2c1	none
COCCCNC(=O)/C(C#N)=C/c1cccc(NC(=O)c2ccccc2Cl)c1	none
Nc1nc2c(nc(Br)n2C2O[C@H]3COP(=O)(O)O[C@@H]3C2O)c(=O)[nH]1 (some centres undefined)	none (no result: TRHR agonist, D1 antagonist, D1 potentiator, D1 ag, TRHR PAM)
COc1ccc(/C=C/C(=O)NC(=S)NNC(=O)c2c(-c3ccccc3)noc2C)cc1	none
CCN(CC)S(=O)(=O)c1ccc2[nH]cc(C(=O)NCCC3=CCCCC3)c(=O)c2c1	D1 antagonist -34
O=C(COc1cccc(Cl)c1)Nc1ccc(N2CCOCC2)cc1	D1 antagonist -37
Cc1cccc(-n2c3c(cc(-c4nc(-c5ccc(Cl)cc5)cs4)c2=O)C(=O)CC(C)(C)C3)c1	none
CCN(Cc1ccccc1)C(=O)C(C)OC(=O)c1cc(S(=O)(=O)Nc2c(C)n(C)n(-c3ccccc3)c2=O)ccc1C (centres undefined)	D1 antagonist -69
CC1=C(C(=O)Nc2ccc(C)c(C)c2)C2(CCCCCC2)OC1=O	none
C/C(=N\NC(=O)Cc1ccc(Cl)cc1)c1ccccc1O	D1 antagonist -36 (no result: Epigenetic reg)
C=CCc1cc(C)ccc1OCC(O)CN1CCN(c2ccccc2)CC1 (centres undefined)	none
O=C(NC1CCN(CCc2c[nH]c3ccccc23)CC1)c1ccccc1	D1 antagonist -83.0, D1 ag 67.3 (no result: Epigenetic reg)
CCC(=O)N1CCc2cc(Br)cc(S(=O)(=O)N3CCC(C(=O)Nc4ccccc4F)CC3)c21	none
O=C(COC(=O)c1ccc([N+](=O)[O-])s1)Nc1ccc(F)cc1	D1 antagonist -38 (no result: Epigenetic reg)
COc1cccc(-c2nc(SCC(=O)NC3CCCC3)c(-c3ccccc3)[nH]2)c1	none
Cc1cccc(C)c1N/C=C/c1onc(C)c1[N+](=O)[O-]	Epigenetic reg inconclusive
COc1ccc(OC)c(NS(=O)(=O)c2cc3c4c(c2)CCN4C(=O)CC3)c1	none (no result: Epigenetic reg)
NC(=O)CSc1nnc(-c2cccs2)n1-c1ccccc1	none
O=S(=O)(NC1CCCC(NS(=O)(=O)c2c(F)cccc2F)C1)c1ccc2c(c1)OCCO2 (centres undefined)	none (no result: Epigenetic reg)
CCN(C(=O)CSc1nnc(-c2cc3occc3n2C)n1-c1ccccc1C)c1ccccc1	none
COc1cccc2c(=O)cn[nH]c12	D1 antagonist -52
COc1ccc(C)cc1Nc1c2c(nc3ccccc13)CCC2	D1 antagonist -55.0!
Cc1ccc(-c2nnn(CC(=O)N(c3ccccc3F)C(CC(C)C)C(=O)NCC3CCCO3)n2)cc1 (centres undefined)	D1 antagonist -37.8
CC(=O)OCC1OC(n2cnc3c(Cl)nc(Cl)nc32)C(OC(C)=O)C1OC(C)=O (centres undefined)	none (no result: TRHR agonist, D1 antagonist, D1 potentiator, D1 ag, TRHR PAM)
Clc1ccc(CNC2CCCC2)c(Cl)c1	none
Cc1ccc(NS(=O)(=O)c2cc(C(=O)N(C)C)ccc2C)cc1C	D1 antagonist -36.6
C=CCc1ccccc1OCC(O)CN1CCN(c2ccccc2F)CC1 (centres undefined)	D1 antagonist -61.1
CC(C)CC(=O)NCc1nc2cccnc2n1Cc1ccccc1	none
COc1ccc(S(=O)(=O)NC2CCc3ccccc32)cc1OC (centres undefined)	D1 antagonist -37.2 (no result: Epigenetic reg)
CCC(=O)Nc1cccc(C(=O)OCC(=O)c2ccccc2Cl)c1	D1 antagonist -36.5
